Where a name gives a salt, the structure may show the parent alone.
What was measured:
U-2932 [1] = test: growth inhibition by drug alone (1 - RLU/untreated control) (fraction); higher = stronger inhibition; conditions: 177Lu-lilotomab satetraxetan 0 ug/ml
Summary of the method: (§1)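 With or without 18 h pretreatment by a radiolabelled anti-CD37 antibody conjugate (~600 MBq/mg; 0.5 µg/ml RIVA, 1 µg/ml U-2932), RIVA and U-2932 cells were washed and plated at 3,000 cells/well. Pre-printed compound doses were 10/100 nM for RIVA and 10/1,000 nM for U-2932. Growth inhibition uses RealTime-Glo RLU relative to the untreated no-drug wells. The calculation is 1 − RLU/mean of 48 such wells per plate, with reads daily from day 3 after 1 h at 37°C.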

RIVA [2] = test: as above; conditions: 177Lu-lilotomab satetraxetan 0 ug/ml
Summary of the method: as §1

U-2932 [3] = test: growth inhibition by drug plus 177Lu-lilotomab satetraxetan (1 - RLU/untreated control) (fraction); higher = stronger inhibition; conditions: 177Lu-lilotomab satetraxetan 1 ug/ml
Summary of the method: as §1

RIVA [4] = test: as above; conditions: 177Lu-lilotomab satetraxetan 0.5 ug/ml
Summary of the method: as §1

Structure (SMILES)	growth inhibition by drug alone (U-2932 [1]; 10 nM, time (day): 3)	growth inhibition by drug alone (U-2932 [1]; 10 nM, time (day): 4)	growth inhibition by drug alone (U-2932 [1]; 10 nM, time (day): 5)	growth inhibition by drug alone (U-2932 [1]; 10 nM, time (day): 6)	growth inhibition by drug alone (U-2932 [1]; 1000 nM, time (day): 3)	growth inhibition by drug alone (U-2932 [1]; 1000 nM, time (day): 4)	growth inhibition by drug alone (U-2932 [1]; 1000 nM, time (day): 5)	growth inhibition by drug alone (U-2932 [1]; 1000 nM, time (day): 6)	growth inhibition by drug alone (RIVA [2]; 10 nM, time (day): 3)	growth inhibition by drug alone (RIVA [2]; 10 nM, time (day): 4)	growth inhibition by drug alone (RIVA [2]; 10 nM, time (day): 5)	growth inhibition by drug alone (RIVA [2]; 10 nM, time (day): 6)	growth inhibition by drug alone (RIVA [2]; 100 nM, time (day): 3)	growth inhibition by drug alone (RIVA [2]; 100 nM, time (day): 4)	growth inhibition by drug alone (RIVA [2]; 100 nM, time (day): 5)	growth inhibition by drug alone (RIVA [2]; 100 nM, time (day): 6)	growth inhibition by drug plus 177Lu-lilotomab satetraxetan (U-2932 [3]; 10 nM, time (day): 3)	growth inhibition by drug plus 177Lu-lilotomab satetraxetan (U-2932 [3]; 10 nM, time (day): 4)	growth inhibition by drug plus 177Lu-lilotomab satetraxetan (U-2932 [3]; 10 nM, time (day): 5)	growth inhibition by drug plus 177Lu-lilotomab satetraxetan (U-2932 [3]; 10 nM, time (day): 6)	growth inhibition by drug plus 177Lu-lilotomab satetraxetan (U-2932 [3]; 1000 nM, time (day): 3)	growth inhibition by drug plus 177Lu-lilotomab satetraxetan (U-2932 [3]; 1000 nM, time (day): 4)	growth inhibition by drug plus 177Lu-lilotomab satetraxetan (U-2932 [3]; 1000 nM, time (day): 5)	growth inhibition by drug plus 177Lu-lilotomab satetraxetan (U-2932 [3]; 1000 nM, time (day): 6)	growth inhibition by drug plus 177Lu-lilotomab satetraxetan (RIVA [4]; 10 nM, time (day): 3)	growth inhibition by drug plus 177Lu-lilotomab satetraxetan (RIVA [4]; 10 nM, time (day): 4)	growth inhibition by drug plus 177Lu-lilotomab satetraxetan (RIVA [4]; 10 nM, time (day): 5)	growth inhibition by drug plus 177Lu-lilotomab satetraxetan (RIVA [4]; 10 nM, time (day): 6)	growth inhibition by drug plus 177Lu-lilotomab satetraxetan (RIVA [4]; 100 nM, time (day): 3)	growth inhibition by drug plus 177Lu-lilotomab satetraxetan (RIVA [4]; 100 nM, time (day): 4)	growth inhibition by drug plus 177Lu-lilotomab satetraxetan (RIVA [4]; 100 nM, time (day): 5)	growth inhibition by drug plus 177Lu-lilotomab satetraxetan (RIVA [4]; 100 nM, time (day): 6)
C[C@]12CC[C@@H]3c4ccc(O)cc4CC[C@H]3[C@@H]1CC[C@@H]2O [Estradiol]	0.0973	0.0727	-0.00691	-0.0255	0.0487	0.0434	-0.00409	-0.0239	0.262	0.163	0.098	-0.022	0.0522	0.0345	-0.0106	-0.0996	0.0604	0.113	0.146	0.26	0.0789	0.106	0.106	0.215	0.509	0.574	0.594	0.601	0.584	0.611	0.607	0.585
O=C(O)c1ccc(-c2c[nH]c3ncc(-c4ccccc4)cc23)cc1C1CCCC1	0.092	0.0154	-0.12	-0.193	-0.0285	-0.0484	-0.0534	0.0115	-0.0813	-0.122	-0.138	-0.797	-0.515	-0.371	-0.364	-0.433	-0.00975	0.0274	-0.00811	0.0111	0.129	0.173	0.227	0.339	0.472	0.539	0.552	0.565	0.343	0.471	0.488	0.51
C[C@]1(O)C[C@@H](c2nc(-c3ccc4ccc(-c5ccccc5)nc4c3)c3c(N)nccn32)C1 [Linsitinib (OSI-906)]	-0.0175	-0.0545	-0.0282	0.0189	-0.0281	-0.0257	-0.0322	0.0723	-0.215	-0.216	-0.261	-0.348	-0.356	-0.307	-0.329	-0.365	-0.0826	-0.0138	0.0354	0.14	-0.09	-0.0306	0.0298	0.223	0.4	0.48	0.495	0.5	0.283	0.4	0.417	0.42
C[N+](C)([O-])CCNc1ccc(NCC[N+](C)(C)[O-])c2c1C(=O)c1c(O)ccc(O)c1C2=O [Banoxantrone dihydrochloride]	-0.0281	-0.0255	-0.149	-0.168	-0.0598	-0.0493	-0.082	-0.106	-0.171	-0.248	-0.397	-0.545	-0.338	-0.41	-0.557	-0.705	-0.00903	0.0168	0.0134	-0.00428	0.0744	0.142	0.219	0.381	0.391	0.472	0.484	0.498	0.446	0.551	0.571	0.588
COc1cc2/c(=N/c3ccc(Br)cc3F)nc[nH]c2cc1OCC1CCN(C)CC1 [Vandetanib (Zactima)]	-0.05	-0.0325	-0.0228	0.016	-0.236	-0.171	-0.167	-0.12	-0.203	-0.201	-0.23	-0.529	-0.273	-0.353	-0.318	-0.441	-0.0662	-0.0404	-0.009	0.0527	-0.276	-0.164	-0.119	-0.041	0.331	0.49	0.516	0.535	0.268	0.377	0.373	0.355
Cc1cnc(Nc2ccc(OCCN3CCCC3)cc2)nc1Nc1cccc(S(=O)(=O)NC(C)(C)C)c1	-0.0562	-0.0523	-0.0582	-0.0993	0.149	0.111	-0.00563	0.00366	-0.231	-0.238	-0.322	-0.459	-0.338	-0.438	-0.41	-0.775	-0.0587	-0.0475	-0.0161	0.0198	0.127	0.122	0.0513	0.0765	0.273	0.437	0.468	0.492	0.205	0.275	0.289	0.307
CNC(=O)c1cc(Oc2ccc(NC(=O)Nc3cc(C(C)(C)C)nn3-c3ccc4ncccc4c3)c(F)c2)ccn1 [DCC-2036 (Rebastinib)]	0.0874	0.0635	0.096	-0.234	0.0869	0.114	0.104	0.0187	-0.0575	0.00723	-0.0883	-0.395	-0.428	-0.203	-0.231	-0.405	0.0343	0.0699	0.117	0.132	0.0878	0.127	0.208	0.293	0.44	0.57	0.586	0.613	0.486	0.607	0.626	0.633
OC[C@H]1O[C@@H](n2cnc3c2N=CNC[C@H]3O)C[C@@H]1O [Pentostatin]	0.1	0.0372	-0.116	-0.114	-0.0219	-0.074	-0.147	-0.0984	0.0173	-0.0212	-0.109	-0.624	-0.427	-0.321	-0.314	-0.387	-0.00817	0.056	0.0512	0.0351	0.0728	0.0721	0.118	0.207	0.472	0.557	0.557	0.555	0.399	0.488	0.5	0.513
O=C1[C@H](CC[C@H](O)c2ccc(F)cc2)[C@@H](c2ccc(O)cc2)N1c1ccc(F)cc1 [Ezetimibe (Zetia)]	0.207	0.167	0.0126	-0.0222	0.1	0.113	0.0388	-0.0102	0.0453	0.0693	-0.0268	-0.174	-0.17	-0.068	-0.0985	-0.21	0.101	0.145	0.218	0.274	0.142	0.17	0.216	0.332	0.537	0.594	0.604	0.623	0.406	0.479	0.489	0.494
CCc1cncnc1N1CCN(Cc2nc3ccc(C(F)(F)F)cc3[nH]2)CC1	0.0983	0.0884	-0.0751	-0.108	0.0626	0.102	0.0246	-0.253	0.00505	-0.0231	-0.0829	-0.347	-0.0601	-0.0865	-0.0867	-0.192	0.00491	0.0254	0.0426	0.0627	-0.00879	0.086	0.0686	0.0567	0.505	0.583	0.59	0.587	0.49	0.55	0.542	0.514
CC1(C)CNc2cc(NC(=O)c3cccnc3NCc3ccncc3)ccc21 [Motesanib Diphosphate]	0.0212	-0.0392	-0.0873	-0.298	-0.0958	-0.0733	-0.118	-0.248	-0.0638	-0.211	-0.283	-0.584	-0.22	-0.341	-0.349	-0.452	-0.0309	-0.0326	-0.0402	0.00139	-0.132	-0.033	-0.00123	0.0914	0.361	0.516	0.536	0.546	0.45	0.537	0.536	0.512
Cn1cnc2c(F)c(Nc3ccc(Br)cc3Cl)c(C(=O)NOCCO)cc21 [AZD6244 (Selumetinib)]	0.124	0.0689	-0.0711	0.0468	0.116	0.112	-0.011	0.127	0.0177	-0.0269	-0.137	-0.558	-0.313	-0.239	-0.319	-0.531	-0.00544	0.0596	0.0509	0.056	0.15	0.192	0.203	0.285	0.452	0.491	0.497	0.504	0.277	0.359	0.316	0.307
CC(C)Oc1cc(Nc2nc(N[C@@H](C)c3ccc(F)cn3)ncc2Cl)n[nH]1	0.14	0.0983	-0.0668	-0.0699	0.0367	0.0436	-0.032	-0.0869	0.0887	0.104	0.0671	-0.147	-0.29	-0.178	-0.215	-0.331	0.116	0.157	0.213	0.262	0.11	0.174	0.221	0.323	0.626	0.642	0.679	0.662	0.487	0.557	0.57	0.574
Cn1cc(-c2ccc3nnc(Sc4ccc5ncccc5c4)n3n2)cn1	0.0784	0.0569	-0.0234	-0.0672	0.09	0.0464	-0.0633	-0.0059	0.0128	0.0644	0.0167	-0.227	-0.0367	0.0223	0.00017	-0.0611	0.0469	0.105	0.177	0.212	0.0614	0.085	0.142	0.222	0.61	0.637	0.638	0.635	0.458	0.538	0.561	0.584
O=C(O[C@@H]1Cc2c(O)cc(O)cc2O[C@@H]1c1cc(O)c(O)c(O)c1)c1cc(O)c(O)c(O)c1 [(-)-Epigallocatechin gallate]	0.0464	-0.0176	-0.149	-0.234	-0.0141	-0.0657	-0.154	-0.12	-0.0443	-0.156	-0.418	-0.714	-0.587	-0.43	-0.44	-0.545	-0.0356	0.00037	-0.03	-0.022	0.0188	0.036	0.0512	0.127	0.452	0.532	0.55	0.559	0.363	0.454	–	–

— the supplement of paper PMC6897291
